Only some compounds are listed: those with a hit (about 3.7% of all), similar ones and a draw of the others.
MazEF act: MazEF (E. coli) toxin RNase activation. activation, % at 20 µM. FAM/BHQ RNA-DNA oligo cleavage fluorescence, 5 h. 350,000 tested, 0.32% active. P0AE70. AID 504720; in the data active = activation above about 50%
Target sequence (P0AE70 whole entry, looked up): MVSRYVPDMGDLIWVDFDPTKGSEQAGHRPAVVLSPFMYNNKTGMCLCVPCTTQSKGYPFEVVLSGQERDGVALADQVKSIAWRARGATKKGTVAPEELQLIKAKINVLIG
BoNT-F LC inh: BoNT F light chain protease inhibition | Multiplex microsphere protease cleavage assay, flow cytometry | inhibition, % at 10 µM | 360,000 tested, 0.22% active | AID 588497; in the data active = inhibition above about 35%, passing the limit was not always enough; inconclusive = no clear call, values can overlap the other calls; note: plate controls were buffer without enzyme for full effect and enzyme alone for no effect
Anthrax LF prot: anthrax lethal factor protease inhibition | P15917 | multiplex microsphere protease cleavage assay, LF | inhibition, % at 10 µM | 360,000 tested, 0.12% active; note: plate controls were buffer without enzyme for full effect and enzyme alone for no effect
BoNT-A LC inh2: inhibitors of Botulinum neurotoxin A light chain protease | inhibition, % at 10 µM | multiplex microsphere protease substrate cleavage, flow cytometry | 360,000 tested, 0.17% active; note: plate controls were buffer without enzyme for full effect and enzyme alone for no effect
Autofluor counter: flagged as autofluorescent in microsphere protease counterscreen. compound autofluorescence counterscreen, microsphere flow cytometry; active compounds read high. fluorescence intensity (no concentration beside the values). 360,000 tested, 3.1% active. AID 624483; in the data active = fluorescence intensity above about 16000; inconclusive = no clear call, values can overlap the other calls
Active calls of the source: *; ? = inconclusive; . = not tested or not shown; + = active, no number. Cut-off read from the data, not from the text of the source, unless noted: active = inhibition above about 30%; inconclusive = no clear call, values can overlap the other calls; inactive = below that.

SMILES | MazEF act | BoNT-F LC inh | Anthrax LF prot | BoNT-A LC inh2 | Autofluor counter
C=CCCC1CN(CCCC)S(=O)(=O)c2c(F)cccc2O1 (stereo unspecified) | -4 | -2 | -2 | 0 | 3466
Cc1ccc(S(=O)(=O)NCCCN2CCCC2)cc1 | -2 | 14 | 10 | 0 | 3920
O=C1C=C(NCC2CCCO2)C2(CCCCC2)O1 (stereo unspecified) | -4 | 2 | -3 | 2 | 19832*
COc1ccccc1CNC(=O)CSc1nc(-c2ccccc2)cn1N | -8 | 4 | -6 | 0 | 3172
O=C(NCCCN1CCCC1=O)C1CCN(S(=O)(=O)c2cccc(Cl)c2Cl)CC1 | 1 | -1 | -4 | 3 | 6310
Cc1ccc(-c2cnn(-c3cccc([N+](=O)[O-])c3)c2N)cc1 | -1 | 0 | -2 | 0 | 23689*
COc1ccc(CNc2nc3c(c(=O)n(Cc4ccc(F)cc4)c(=O)n3C)n2C)cc1 | -4 | -1 | -5 | ? | 21752*
O=C1CCN(Cc2ccc(O)cc2)CCN1[C@H](CO)c1ccccc1 | 5 | 2 | -1 | 0 | 2774
Cc1ccc(-n2c(C)cn(C(=O)c3ccccc3)c2=S)cc1 | -10 | 2 | -1 | 2 | 15652
Cc1cc(=O)oc(C)c1C(=O)NCCNC(=O)c1c(C)cc(=O)oc1C | 15 | 1 | -2 | 0 | 2859
CC(=O)Oc1ccc(NC(=O)C2CCCCC2)c(C(=O)O)c1 | 7 | 4 | -3 | 5 | 20737*
CC(=O)Nc1cccc(NC(=O)c2ccc(Br)cc2)c1 | 4 | -7 | -4 | -1 | 4321
Cc1nc2nc3c(cn2n1)C(=O)CCC3 | 2 | -3 | -2 | -2 | 21199*
Cc1ccc(Nc2nc3c([nH]2)c(=O)n(C)c(=O)n3C)cc1 | 5 | -5 | -2 | -2 | 20196*
C=CCNc1nc(N2CCOCC2)c(C#N)c2c1CN(C)CC2 | 54* | -2 | -6 | 0 | 11311
CC1C(=O)C(C)(C)C(=O)OC1c1ccc([N+](=O)[O-])cc1 (stereo unspecified) | 6 | ? | -3 | -7 | 6044
CNc1nc(-c2ccccc2)cc(C(F)(F)F)c1C#N | 400* | 21 | 8 | 1 | 2462
O=C(Nc1cccnc1)C1(c2ccc(Cl)cc2)CCCC1 | 0 | 16 | -11 | ? | 16176*
Cc1cccc(C)c1-n1nnnc1SCC(=O)c1c(N)n(C2CC2)c(=O)[nH]c1=O | 55* | 1 | -3 | 0 | 3793
CC(=O)c1ccc(NC(=O)c2ccc(-n3cnnn3)cc2)cc1 | -6 | -11 | ? | -3 | ?
CCN(C(=O)c1cccnc1)c1ccccc1 | 15 | -28 | 3 | 0 | 3661
Cc1cc(/C=C\c2ccc3cc(N(C)C)ccc3[n+]2C)c(C)n1-c1ccccc1 | 14 | + | -107 | 16 | 3555
C=CCn1c(N)c(C(=O)N2CCOCC2)sc1=S | -9 | 5 | -2 | ? | 19777*
COc1ccc(NS(=O)(=O)Cc2ccccc2Cl)cn1 | -15 | -8 | 0 | ? | 23973*
COc1cc(NC(=O)[C@H]2O[C@@H](n3cnc4c(N)ncnc43)[C@H](O)[C@@H]2O)cc(OC)c1OC | . | 3 | 3 | 0 | 4197
SMILES | MazEF act | BoNT-F LC inh | Anthrax LF prot | BoNT-A LC inh2 | Autofluor counter
O=C(Nc1ccccc1-c1ccccc1NC(=O)c1ccco1)c1ccco1 | 1 | 1 | 0 | 0 | 3324
CCCCNc1oc(-c2ccc(OC)cc2)nc1S(=O)(=O)c1ccccc1 | -5 | -2 | -1 | -1 | 21088*
COc1ccc(/C(C)=N/NC(=S)Nc2cc(C)ccc2C)cc1 | -1 | -9 | -8 | 0 | 3242
Cc1nsc2nc3c(F)c(F)c(F)c(F)c3cc12 | 8 | ? | -9 | 4 | 4089
CCC(=O)N1CCN(c2ccc(NC(=O)c3cccs3)cc2)CC1 | 11 | -8 | -3 | -2 | 17020*
CCOC(=O)c1ccc(NC(=O)CN2C(=O)CNC2=O)cc1 | 0 | -3 | 0 | -3 | 23272*
O=C(N/N=C/c1cccs1)C1CC(=O)N(c2ccccc2)C1 (stereo unspecified) | 2 | 3 | -2 | 1 | 20162*
O=C(CCC(=O)OCc1ccc(C(=O)Oc2ccc(Cl)cc2)cc1)Nc1ccccc1 | -7 | -12 | -2 | 0 | 2169
COc1ccc(OC)c(NC(=O)NCCCCc2ccccc2)c1 | 5 | -4 | -4 | 0 | 4377
Cc1c(Cl)c(C(=O)NC2C3CC4CC(C3)CC2C4)nn1C (stereo unspecified) | -1 | 0 | -5 | ? | 21785*

Source: PubChem (several laboratories)
